Compound activity from PubChem BioAssay.
In the library only some 1.3% were active in any assay of this set; here they are far more common.
RPL19A TOR yeast: yeast TOR pathway RPL19A-GFP modulation; S. cerevisiae RPL19A-GFP strain, flow cytometry, 3 h; stronger effect = lower value; percent response vs DMSO, % at 10 µM; 0.3% of 330,000 active; AID 2025;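 active means percent response vs DMSO below 50%; inconclusive means fewer than 70 events counted for the yeast strain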;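 further: median channel GFP fluorescence of the barcoded RPL19A-GFP strain; lower means less RPL19A-GFP as with rapamycin TOR inhibition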
CIT2 TOR yeast: modulators of TOR pathway CIT2-GFP in S. cerevisiae | GFP response vs DMSO, % at 10 µM | 0.065% of 320,000 active | S. cerevisiae CIT2-GFP strain, flow cytometry, 3 h; 100 means same as DMSO wells;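 active means GFP response relative to DMSO above a set limit, near the screen mean plus 3 SD, cut at about 150% in these data; inconclusive means Fewer than 70 cells measured for a yeast strain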;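 further: ratio of well median GFP fluorescence to mean of DMSO wells on the plate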
Efflux pump inh: blocks antifungal efflux pumps in multiplex yeast assay; S. cerevisiae Candida pump triplex, Nile Red efflux; inhibition, % at 10 µM; 0.44% of 330,000 active; AID 485275;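 active means plate passing quality check with inhibition over a set limit, or well fluorescence over plate mean plus 4 SD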;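 further: Nile Red retained in pooled yeast measured as flow cytometry median fluorescence; higher means more Nile Red kept so more efflux inhibition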
LAP4-GFP MLPCN: modulators of TOR pathway LAP4-GFP in S. cerevisiae; GFP response vs DMSO, % at 10 µM; 0.34% of 320,000 active; S. cerevisiae LAP4-GFP multiplex, flow cytometry GFP, 3 h; median GFP as percent of DMSO wells;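 active means GFP response vs DMSO above a set limit, about the screen mean plus 3 SD, cut at about 150% in these data; inconclusive means under 70 cell events counted for the yeast strain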
AGP1-GFP MLPCN: alters AGP1-GFP fluorescence in TOR pathway yeast screen. S. cerevisiae AGP1-GFP multiplex flow cytometry, 3 h; GFP as percent of DMSO wells. GFP response vs DMSO, % at 10 µM. 0.02% of 320,000 active;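 active means GFP response relative to DMSO above a set limit, near screen average plus 3 SD, cut at about 150% in these data; inconclusive means fewer than 70 cells counted for the yeast strain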;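 further: median GFP channel fluorescence of the gated AGP1 strain per well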
MEP2 TOR yeast: yeast TOR pathway MEP2-GFP modulation; AID 2016; S. cerevisiae MEP2-GFP strain, flow cytometry GFP, 3 h; 100% = DMSO control level; 0.51% of 330,000 active; GFP response vs DMSO, % at 10 µM;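 active means GFP response versus DMSO above a set limit, roughly screen mean plus 3 SD, cut at about 180% in these data; inconclusive means fewer than 70 cells counted for a yeast strain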;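 further: median GFP fluorescence of the barcode-gated MEP2-GFP cells per well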
Large screens that a line does not name were inactive; [ ] = dose if it differs, or a comment.

Cc1cc(=O)oc2c3c(cc(OCC(=O)Nc4ccc(CCO)cc4)c12)OC(C)(C)CC3	RPL19A TOR yeast 41[may fluoresce violet], CIT2 TOR yeast inconclusive, AGP1-GFP MLPCN inconclusive, MEP2 TOR yeast 209[may fluoresce violet]
COc1cc(/C=C/C(=O)O)ccc1O	none
CCCOc1ccc(-c2c(C(=O)N/N=C/C3CC=CCC3)nnn2-c2nonc2N)cc1 (configuration not stated)	none
Cc1nc(C/C(=N\N)c2ccc(O)cc2O)cs1	none
Cc1cc(Cl)ccc1N=c1ssnc1Cl	LAP4-GFP MLPCN 157
Cc1onc(-c2ccccc2)c1C(=O)NC(=S)NNC(=O)c1ccco1	LAP4-GFP MLPCN 158.2
CCC(C(=O)N1CCOCC1)n1c2ccccc2c2nc(=O)cc(C)n21 (configuration not stated)	none
COc1ccc(OC)c(NC(=O)c2cccc3c2C(=O)N(C2CCCCC2)C3)c1	RPL19A TOR yeast 29.1
COc1cccc(-c2nc(CS(=O)(=O)CC(=O)Nc3cc(OC)ccc3OC)c(C)o2)c1	none
CCOC(=O)c1c(S(=O)(=O)N2CCCCCC2)c(C)n(C)c1C	none
O=C(CSc1ccsc1[N+](=O)[O-])NC1CCCC1	CIT2 TOR yeast inconclusive, AGP1-GFP MLPCN inconclusive, MEP2 TOR yeast 204[may fluoresce violet]
CCN1/C(=C/C=C/c2oc3ccc4ccccc4c3[n+]2CC)Oc2ccc3ccccc3c21	CIT2 TOR yeast active[may fluoresce green], LAP4-GFP MLPCN active[may fluoresce green], MEP2 TOR yeast active[may fluoresce green] (no result: AGP1-GFP MLPCN)
CCC1C(=O)N(c2nc(C)cc(C)n2)N=C1C (configuration not stated)	RPL19A TOR yeast 15[may fluoresce violet], CIT2 TOR yeast inconclusive, AGP1-GFP MLPCN inconclusive, MEP2 TOR yeast 180[may fluoresce violet]
CCC(=O)N1c2ccc(S(=O)(=O)CCC(=O)Nc3nccs3)cc2CC1C (configuration not stated)	RPL19A TOR yeast 29[may fluoresce violet], CIT2 TOR yeast inconclusive, LAP4-GFP MLPCN inconclusive, AGP1-GFP MLPCN inconclusive, MEP2 TOR yeast inconclusive
COc1ccc(OC)c(NC(=O)CSc2nnc(NC(=O)c3ccco3)s2)c1	none
CC(NC(=O)c1ccc([N+](=O)[O-])o1)C12CC3CC(CC(C3)C1)C2 (configuration not stated)	RPL19A TOR yeast 16[may fluoresce violet], CIT2 TOR yeast inconclusive, AGP1-GFP MLPCN inconclusive, MEP2 TOR yeast inconclusive
N#CC1=C(N)C2=C(N3CCCCC3)CCCC2C1(C#N)C#N (configuration not stated)	none
Cc1ccsc1C(C(=O)NCc1ccccc1)N(C(=O)c1csnn1)c1ccccc1 (configuration not stated)	none
O=C(Nc1nc2ccccc2s1)c1cccc(S(=O)(=O)N2CCc3ccccc32)c1	none
CS(=O)(=O)N(CCc1ccccc1)CC(=O)N1CCCC1	RPL19A TOR yeast 43[may fluoresce violet], CIT2 TOR yeast inconclusive, LAP4-GFP MLPCN inconclusive, AGP1-GFP MLPCN inconclusive, MEP2 TOR yeast inconclusive
CC(=O)c1ccc2c(c1)OCCOCCOCCO2	RPL19A TOR yeast 47[may fluoresce violet], CIT2 TOR yeast inconclusive, AGP1-GFP MLPCN inconclusive, MEP2 TOR yeast 575[may fluoresce violet]
O=C(c1ccccc1)N1CCN(C(=O)c2cc3ccccc3oc2=O)CC1	RPL19A TOR yeast 28[may fluoresce violet], CIT2 TOR yeast inconclusive, LAP4-GFP MLPCN inconclusive, AGP1-GFP MLPCN inconclusive, MEP2 TOR yeast inconclusive
CSc1ccc(S(=O)(=O)N2CCC(C(=O)NCc3ccccn3)CC2)cc1	none
O=S(=O)(Nc1ccc(Br)cc1)c1cccc2nonc12	LAP4-GFP MLPCN 152
C=CCn1c(SCC(=O)NC(=O)NCCC)nnc1C1CCCCC1	none (no result: RPL19A TOR yeast)
Cc1nn(Cc2noc(C(=O)NCc3ccc4c(c3)OCO4)n2)c(C)c1Br	none
CC(C)c1ccc(NC(=O)NCc2cccnc2)cc1	none
Cc1c(Cl)cccc1NC(=S)N(CCCN1CCOCC1)Cc1cccs1	none
Cc1cc(C)nc(/N=c2/ssnc2Cl)c1	LAP4-GFP MLPCN 188
O=Cc1c(Sc2ccccn2)nc2ccccn2c1=O	none
O=C(Nc1cccc(-c2ccc(N3CCCCC3)nn2)c1)c1ccc(Br)o1	none
O=C(C1CCN(S(=O)(=O)c2cccs2)CC1)N(c1ccccn1)C1CCCCC1	RPL19A TOR yeast 46[may fluoresce violet], CIT2 TOR yeast inconclusive, AGP1-GFP MLPCN inconclusive
CCCCOc1ccccc1Cn1c(=O)oc2ccccc21	CIT2 TOR yeast inconclusive, MEP2 TOR yeast 178[may fluoresce violet] (no result: AGP1-GFP MLPCN)
Cc1nc(C(C)NC(=O)c2cc(COc3ccc(C)c(C)c3)on2)c(C)s1 (configuration not stated)	RPL19A TOR yeast 17[may fluoresce violet], CIT2 TOR yeast inconclusive, AGP1-GFP MLPCN inconclusive
O=C1/C(=C\c2cc(Br)cc(Br)c2O)SC(=S)N1Cc1ccccc1	Efflux pump inh 1.5
Cc1ccc(CC2SC(=O)NC2=O)cc1Cl (configuration not stated)	none
Cc1cc(C)nc(NC(=O)c2cccc(Cl)c2)n1	RPL19A TOR yeast 17[may fluoresce violet], CIT2 TOR yeast inconclusive, AGP1-GFP MLPCN inconclusive, MEP2 TOR yeast 725[may fluoresce violet]
Cc1cc(C)cc(OCC(=O)OCC(=O)c2cc(C)n(C3CC3)c2C)c1	none
Oc1[nH]c(N=C2N=c3ccccc3=N2)c2ccccc12	CIT2 TOR yeast inconclusive, MEP2 TOR yeast 191[may fluoresce violet]
CCC(c1nnnn1CCOC)N1CCN(Cc2ccccc2OC)CC1 (configuration not stated)	CIT2 TOR yeast inconclusive, AGP1-GFP MLPCN inconclusive, MEP2 TOR yeast 260[may fluoresce violet] (no result: RPL19A TOR yeast)
CS(=O)(=O)N(CC(=O)N1CCCCC1)Cc1ccccc1	none
O=C(CCN1C(=O)C2CC=C(Cl)CC2C1=O)NCc1ccccc1 (configuration not stated)	RPL19A TOR yeast inconclusive, CIT2 TOR yeast inconclusive, LAP4-GFP MLPCN inconclusive, AGP1-GFP MLPCN inconclusive, MEP2 TOR yeast 205.9[may fluoresce violet]
O=S1(=O)CCOCCCN1Cc1cccc(C(F)(F)F)c1	none
CCOC(=O)N/C(N)=N/c1nc2ccccc2s1	LAP4-GFP MLPCN 168
Cc1ccc(Nc2cc(C)nn2-c2nc(C)cc(=O)[nH]2)cc1	LAP4-GFP MLPCN 152
COc1cccc(NC(=O)/C=C/c2ccc([N+](=O)[O-])cc2)c1	MEP2 TOR yeast 193
O=[N+]([O-])c1ccc(Cl)c(S(=O)(=O)Nc2ccc(-c3ccc(N4CCOCC4)nn3)cc2)c1	none
O=C(c1ccc(Br)cc1)N(Cc1ccco1)C1CCS(=O)(=O)C1 (configuration not stated)	RPL19A TOR yeast 20[may fluoresce violet], CIT2 TOR yeast inconclusive, AGP1-GFP MLPCN inconclusive
CCOC(=O)c1cc(C)n(Cc2cccc(OC)c2OC)c1C	none
CCN(c1ccccc1)S(=O)(=O)c1nnc(NC(=O)C(C)C)s1	RPL19A TOR yeast 22[may fluoresce violet], CIT2 TOR yeast inconclusive, AGP1-GFP MLPCN inconclusive, MEP2 TOR yeast 338[may fluoresce violet]
CCc1nnc(NS(=O)(=O)c2ccc(N/C=C\C(=O)c3cccc(OC)c3)cc2)s1	CIT2 TOR yeast inconclusive, AGP1-GFP MLPCN inconclusive, MEP2 TOR yeast 270[may fluoresce violet]
